VDR inh – blocks the human vitamin D receptor | VDR-SRC2-3 peptide fluorescence polarization, 2 h | Potency, µM, for the others: max response, negative = inhibition, most hits filed as inhibitors | AID 504847 | actives 0.93% (n = 400,000) | P11473; also: % is scaled to controls: 0 for no effect and ±100 for the full control effect
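Fluorescence polarization assay measuring small-molecule disruption of VDR binding to the coregulator peptide SRC2-3. Compounds were pin-transferred (23 nl) into the reagent mix and incubated 2 h at room temperature before reading.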
G9a block – blocks human histone lysine methyltransferase G9a. AID 504332. Q96KQ7. actives 8.8% (n = 350,000). G9a H3K9 monomethylation, AlphaScreen, 2 h. Potency, µM (highest dose often 102 µM), for inactives: at the top dose activity, negative = inhibition, usual class: inhibitors; also: % is scaled to controls: 0 for no effect and ±100 for the full control effect; nearly all actives have a fitted effect of over 75% in size
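Readings reflect AlphaScreen signal from monomethyl-H3K9 antibody detection. HMT at 20 nM; substrate b-H3K9 500 nM; cofactor SAM 20 uM; 2 h RT reaction; compounds tested as titrations in qHTS with 15 min preincubation.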
GRP78 ERSR act – inducers of ER stress response in human glioma cells | U87-MG GRP78 promoter luciferase reporter, 16 h | Potency, µM, for inactives: top-dose activation, hits mostly activators | actives 0.02% (n = 420,000) | AID 602332; also: series mostly up to about 76 µM; % of control where 0% means no effect; nearly all actives have a fitted effect of over 35% in size
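Stably transfected U87-MG glioma cells carrying a GRP78-based luciferase sensor; 16 h compound incubation. Luminescence end-point read 10 min after Bright-Glo addition at room temperature.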
Sfp inh – blocks B. subtilis Sfp PPTase activity | Biochemical Sfp PPTase activity, qHTS | Potency, µM, inactives show largest response in the series, negative = inhibition, most hits filed as inhibitors | actives 3.5% (n = 310,000);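 also: the enzyme is Sfp with the accession as filed and its product quenches rhodamine fluorescence; 0% = enzyme reaction without inhibitor and -100% = no enzyme wells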
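Sfp 15 nM + cpd, 15 min RT; start w/ rhodamine-CoA 5 uM, BHQ-2-YbbR 12.5 uM (final); 50 mM Hepes pH 7.6, 10 mM MgCl2, 0.01% NP-40, 0.01% BSA; read 525/598 nm at 0 and 30 min.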
ALOX12 inh – inhibitors of human 12S-lipoxygenase ALOX12; P18054; purified 12hLO, xylenol orange hydroperoxide absorbance; Potency, µM (doses to about 108 µM), without a hit: at the highest dose activity change, negative = inhibition, actives largely listed as inhibitors; actives 1.1% (n = 580,000); AID 1671190; also: % is scaled to controls: 0 for no effect and ±100 for the full control effect
Target sequence (P18054 whole entry, looked up): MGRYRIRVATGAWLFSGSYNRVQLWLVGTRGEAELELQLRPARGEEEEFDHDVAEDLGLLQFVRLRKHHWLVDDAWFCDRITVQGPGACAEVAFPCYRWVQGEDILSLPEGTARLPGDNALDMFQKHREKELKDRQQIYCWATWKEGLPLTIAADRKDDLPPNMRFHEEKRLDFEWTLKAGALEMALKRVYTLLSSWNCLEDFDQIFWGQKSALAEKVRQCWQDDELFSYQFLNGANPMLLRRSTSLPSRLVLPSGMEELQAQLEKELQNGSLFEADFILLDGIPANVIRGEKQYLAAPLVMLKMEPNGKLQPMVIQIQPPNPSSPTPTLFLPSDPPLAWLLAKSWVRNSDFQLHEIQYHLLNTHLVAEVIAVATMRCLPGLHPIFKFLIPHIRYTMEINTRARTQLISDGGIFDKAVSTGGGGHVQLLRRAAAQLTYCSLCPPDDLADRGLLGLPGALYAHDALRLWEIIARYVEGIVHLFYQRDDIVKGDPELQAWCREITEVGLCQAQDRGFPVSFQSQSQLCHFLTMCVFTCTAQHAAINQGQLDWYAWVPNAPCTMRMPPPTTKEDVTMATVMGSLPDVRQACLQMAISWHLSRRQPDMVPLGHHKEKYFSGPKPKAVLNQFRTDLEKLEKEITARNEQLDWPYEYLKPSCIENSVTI
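Purified human 12hLO (150 nM final) in 25 mM Hepes, 0.01% Triton X-100, pH 7.0 was preincubated 15 min at room temperature with compound. Then 40 uM arachidonic acid was added, 30 min. Hydroperoxide was read by Fe-XO absorbance ratio 573/405 nm.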
Starred values were filed as active, the others as inactive; ? = inconclusive; · = no result shown; ! = a repeat was not active; [ ] = another dose, or the depositor's remark. This excerpt belongs to a sample that is enriched for hits. Calls follow the shape of the dose curve; as a rule, active = well fitted curve in the direction sought with a large enough effect; inconclusive = small, poorly fitted or top-dose-only effect, or another doubt; inactive = no such curve, though single readings can be large; an effect the other way counts as inactive or inconclusive. Potency is read from the fitted curve at half-maximal effect.

SMILES | VDR inh | G9a block | GRP78 ERSR act | Sfp inh | ALOX12 inh
O=C1NC(=O)N(c2ccccc2F)C(=O)/C1=C/c1ccc(Sc2nc3ccccc3[nH]2)o1 | ? | 6.31µM* | -3.9% | 50.1µM* | 31.6µM*
C=CCN1C(=O)NC(=O)/C(=C\c2ccc(-c3ccccc3[N+](=O)[O-])o2)C1=O | 17.8µM* | 22.4µM* | -4.5% | 25.1µM* | 35.5µM*
Cc1ccccc1-c1ccc2n(c1=O)C[C@H]1C[C@@H]2CN(C(=O)c2cccs2)C1 | · | · | · | · | 37.6%[176 µM]
O=C1NC(=O)C(=Cc2ccc3ccccc3c2)C(=O)N1 | ? | -40.1%[12.7 µM] | 0.4% | 39.8µM* | ?
Cc1cc(/C=C2\C(=O)NC(=O)N(c3ccc(Br)cc3)C2=O)c(C)n1C | 13.6% | ? | -1.3% | -1.5% | ?
COc1cc2c(cc1OCc1ccccc1)NC(=O)C21CCN(C(=O)c2ccccc2)CC1 | · | · | · | · | 0.4%
CCOP(=O)(OCC)C(NC(=O)c1ccccc1)=C(Cl)Cl | 23.8% | 18.4%[59 µM] | -1.1% | 3.3% | 0.8%
COC(=O)C(O)(c1c(C)[nH]n(-c2ccccc2)c1=O)C(F)(F)F (stereo not drawn) | ? | 31.6µM* | 10.9% | 21.2% | ?
COc1cc(/C=C(/C)[N+](=O)[O-])ccc1OCc1ccccc1Cl | 8.91µM* | 10µM* | -14.2% | 14.1µM* | ·
COc1cccc(N2C(=O)NC(=O)/C(=C/c3ccc([N+](=O)[O-])s3)C2=O)c1 | ? | 11.2µM* | -3.2% | 25.1µM* | ?
COc1ccccc1N1CCN(C(=O)[C@H]2CN3CCC2C[C@@H]3Cn2cc(-c3ccccc3)nn2)CC1 (stereo partly drawn) | · | · | · | · | 37.8%
COc1ccc(C[C@H]2NC[C@H](O)[C@@H]2OC(C)=O)cc1 | 35.5µM* | · | -7.0% | -9.4% | 0.0%
O=C(NC[C@H]1C[C@@H]2CCN1C[C@@H]2CN1CCCCC1)c1ccc(C(F)(F)F)cc1 | · | · | · | · | 1.1%[176 µM]
CN1Cc2ccccc2-n2ccnc2C12CCN(C(=O)c1ccc(F)c(F)c1)CC2 | · | · | · | · | 40.9%
Clc1ccccc1CN1CCN(c2ccccc2)CC1 | 6.8% | ? | -4.0% | -10.8% | 0.891µM*
C=CCN1CC[C@]23c4c5ccc(O)c4O[C@H]2[C@@H](O)C=C[C@H]3[C@H]1C5 | -0.2% | ? | -5.9% | -16.9% | ·
COc1ccc(CC(=O)NC(=S)NNC(=O)COc2c(C)cccc2C)cc1 | -12.3% | 1.12µM* | -1.2% | 2.3% | ?
COc1ccc(CO)cc1 | · | · | · | · | 17.7%[176 µM]
COc1ccccc1CNC(=O)[C@H]1CN2CCC1C[C@@H]2Cn1cc(CN(C)Cc2ccccc2)nn1 (stereo partly drawn) | · | · | · | · | 27.7%
CCOc1ccc(-n2c(-c3cccs3)nc3ccccc3c2=O)cc1 | 0.6% | 10.5%[0.501 µM] | -0.6% | 3.4% | -21.5%
COc1ccc(CC2NCC(O)C2OC(C)=O)cc1 (stereo not drawn) | -12.3% | · | -5.5% | -4.7% | 8.2%
CC(C)CCN1CCC2CC(=O)NCCC2C1 (stereo not drawn) | · | · | · | · | -16.1%[12.5 µM]
O=C1NC(=O)N(c2ccc(F)cc2)C(=O)/C1=C/c1ccc(N2CCOCC2)cc1 | -25.4% | 39.8µM* | 4.7% | 39.8µM* | -18.4%
CCCCN1C(=O)NC(=O)C2(Cc3cc(C)ccc3N(C)C2)C1=O (stereo not drawn) | -9.5% | ? | -5.5% | ? | 0.0%
CCC(=O)Oc1ccc2c(c1)CCC1C2CC[C@]2(C)C(OC(=O)CC)CCC12 (stereo partly drawn) | -7.8% | ? | 0.8% | -9.3% | ·
CCCN1CCc2cc(O)cc3c2C1Cc1ccc(O)c(O)c1-3 (stereo not drawn) | 25.1µM* | 0.316µM* | 0.3% | 35.5µM* | 7.94µM*
O=C(Nc1ccccc1)OC[C@H]1C[C@@H]2CCN1C[C@@H]2c1cc(C2CCCC2)nc(-c2ccncc2)n1 | · | · | · | · | -8.8%
O=C(CI)c1ccc(Cl)cc1 | · | · | -3.0% | · | ·
O=C1NC(=O)N(c2ccccc2)C(=O)/C1=C/c1ccc(Sc2ccccc2)o1 | ? | 10µM* | -1.8% | 22.4µM* | ·
C=CCN1CC[C@]23c4c5ccc(O)c4O[C@@H]2/C(=N/N=C2\CC[C@@]4(O)C6Cc7ccc(O)c8c7[C@@]4(CCN6CC=C)[C@@H]2O8)CC[C@@]3(O)C1C5 | 0.8% | 12.6µM*! | -11.8% | · | ·
